# Source: PubChem BioAssay
# Active and inactive are the calls of the source. Unless noted, the rule behind the calls is not given here.
# How the values were obtained:
# [1] = compounds binding Alexa647 anti-His antibody – biochemical, small-molecule microarray, 635 nm fluorescence, artefact control for SMM control protein annotation, primary screen (AID 1128); details: higher = more signal;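 note: score merges feature fluorescence with signal-to-noise for each printed compound spot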
# [2] = tested on: Human papillomavirus type 1a E7 protein (residues 1-88); experiment: HPV1a E7 small-molecule binders, primary screen, biochemical, small-molecule microarray, residues 1-88, 635 nm (AID 1129); details: small-molecule microarray binding, fluorescence 635 nm; higher = more signal
# [3] = target: Focal adhesion kinase 1 (Homo sapiens) (UniProt Q05397); experiment: PTK2 protein binding on printed compound slides – biochemical, small-molecule microarray, 635/667 nm fluorescence, BSA, DTT, primary screen (AID 1130); details: 635 nm fluorescence, higher = more signal;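 note: composite of spot emission at 667 nm and signal to noise over triplicate slides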
# [4] = tested on: Fibrinogen (Alexa647-labelled); experiment: Alexa647-fibrinogen binding to printed small molecules – biochemical, small-molecule microarray, 635/667 nm fluorescence, artefact control for SMM control-protein annotation, profiling panel (AID 1131); details: fibrinogen-A647 binding fluorescence, higher = more signal;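 note: z-score merges 667 nm fluorescence with per-spot signal-to-noise over triplicate slides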
# [5] = target: Follistatin (Homo sapiens) (UniProt P19883); experiment: FST protein binding to printed compounds – biochemical, small-molecule microarray, 635/667 nm fluorescence, primary screen (AID 1132); details: 635 nm fluorescence, higher = more signal
# [6] = target: Fibroblast growth factor 2 (Homo sapiens) (UniProt P09038); experiment: basic fibroblast growth factor binding to printed compounds – biochemical, small-molecule microarray, 635/667 nm fluorescence, primary screen (AID 1133); details: FGF2, fluorescence 635/667, higher = more signal
# [7] = JC-1 mitochondrial potential readout, lung cancer cells – cell-based, A549, JC-1 fluorescence, basal, 24 h, 100 nL, profiling panel (AID 1138); details: higher = more signal;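 note: A549 lung adenocarcinoma cells under basal conditions with no added stimulus; test concentration not given here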
# Lefty1 = Lefty1 protein binding to printed compounds – biochemical, small-molecule microarray, 635/667 nm fluorescence, primary screen (AID 1139); details: fluorescence 635/667, higher = more signal
# [8] = tested on: wheat germ agglutinin (Triticum aestivum), Alexa647-labelled; experiment: Alexa647-WGA lectin binding to printed small molecules – biochemical, small-molecule microarray, 635/667 nm fluorescence, artefact control for SMM control-protein annotation, profiling panel (AID 1140); details: WGA-A647 binding, 635 nm fluorescence, higher = more signal;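 note: score merges 667 nm feature emission with signal to noise over triplicate slides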
# [9] = target: Luciferin 4-monooxygenase (Photinus pyralis) (UniProt P08659); experiment: inhibition of purified Photinus pyralis luciferase – biochemical, luminescence, purified enzyme, 2006 set, primary screen (AID 1141); details: purified firefly luciferase, SteadyGlo luminescence, 30 min; higher = more signal, called active from +8 up or from −8 down;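 note: cell-free assay with purified firefly luciferase at 100 ng per well in PBS; test concentration not given here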
# [10] = tested on: Wnt5a (protein binding on small-molecule microarray); experiment: small molecules binding Wnt5a protein – biophysical, small-molecule microarray, 635/667 nm fluorescence, primary screen (AID 1142); details: 635 nm fluorescence, higher = more signal;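 note: fluorescence read at 667 nm with signal to noise per printed feature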
# [11] = ATP-based viability of Huh7 replicon cells – cell-based, CellTiter-Glo luminescence, basal, 48 h, cytotoxicity control for HCV replication inhibitor project, primary screen (AID 1143); details: higher = more signal, called active from +8 up or from −8 down;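 note: Huh7 hepatoma cells carrying a hepatitis C replication reporter with no stimulus; test concentration not given here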
# [12] = Pseudomonas biofilm growth suppression – PAO1 strain, BacTiter-Glo luminescence, LB-PBS, primary screen (AID 1144); details: P. aeruginosa PAO1 biofilm, 12 h, higher = more signal
# [13] = basal CRE-LacZ reporter activity in PC12 – cell-based, unstimulated, primary screen (AID 1145); details: no forskolin, luminescence, 4.5 h, higher = more signal, called active from +8 up or from −8 down
# [14] = forskolin-driven CRE-LacZ activity in PC12 – cell-based, CRE-LacZ reporter, forskolin-stimulated, primary screen (AID 1146); details: luminescence, 4.5 h, higher = more signal, called active from +8 up or from −8 down;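 note: PC12 cells with 6xCRE LacZ reporter stimulated by forskolin 10 µM; beta-galactosidase reporter signal reflecting CREB driven transcription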
# [15] = target: Streptavidin (Streptomyces avidinii) (UniProt P22629); experiment: compounds binding control protein streptavidin – biophysical, small-molecule microarray, 635/667 nm fluorescence, artefact control for SMM compound annotation, primary screen (AID 1147); details: higher = more signal;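 note: signal reflects streptavidin binding to arrayed compounds as a control protein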
# [16] = probe aInhba binding on compound microarray – biochemical, small-molecule microarray, 635/667 nm fluorescence, primary screen (AID 1148); details: higher = more signal;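 note: score merges 667nm spot fluorescence with signal-to-noise for antibody binding to printed compounds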
# Torsin-1A (Homo sapiens) [17] = target: Torsin-1A (Homo sapiens) (UniProt O14656); experiment: TOR1A wild-type binding on microarray – cell lysate, small-molecule microarray, lysate, 635/667 nm, primary screen (AID 1149); details: COS7 hTOR1A-WT lysate, 635 nm fluorescence, higher = more signal
# Torsin-1A (Homo sapiens) [18] = target: Torsin-1A (Homo sapiens) (UniProt O14656); experiment: torsin A mutant lysate binding on microarrays – cell lysate, small-molecule microarray, COS7 lysate, 635/667 nm fluorescence, primary screen (AID 1150); details: COS7 hTOR1A mutant lysate, 635 nm fluorescence, higher = more signal;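 note: score pools 667 nm emission and signal to noise measuring lysate protein binding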
# [19] = tested on: Sonic hedgehog protein (Shh); experiment: Sonic hedgehog microarray binding compounds – biochemical, small-molecule microarray, 635/667 nm fluorescence, primary screen (AID 1151); details: 635 nm fluorescence, higher = more signal;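 note: Shh protein binding to compounds spotted on small-molecule microarray slides; score combines spot fluorescence intensity with signal-to-noise across triplicate slides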
# Chain of Luciferin 4-monooxygenase (Photinus pyralis) (P08659 whole entry, looked up): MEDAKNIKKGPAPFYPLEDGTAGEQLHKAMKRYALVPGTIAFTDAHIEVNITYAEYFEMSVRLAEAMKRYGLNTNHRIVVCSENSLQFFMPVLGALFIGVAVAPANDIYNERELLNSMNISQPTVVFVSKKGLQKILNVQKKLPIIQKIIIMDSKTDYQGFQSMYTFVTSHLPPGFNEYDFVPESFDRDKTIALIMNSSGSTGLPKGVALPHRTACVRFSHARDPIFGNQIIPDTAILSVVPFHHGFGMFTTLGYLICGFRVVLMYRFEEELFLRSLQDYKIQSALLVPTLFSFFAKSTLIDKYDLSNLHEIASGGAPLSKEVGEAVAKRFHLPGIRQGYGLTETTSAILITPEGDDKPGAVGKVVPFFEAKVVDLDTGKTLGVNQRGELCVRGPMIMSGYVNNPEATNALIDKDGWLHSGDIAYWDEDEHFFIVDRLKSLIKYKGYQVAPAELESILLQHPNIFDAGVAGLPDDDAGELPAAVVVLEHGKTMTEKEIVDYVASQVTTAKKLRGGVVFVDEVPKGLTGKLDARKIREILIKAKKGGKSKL
# Chain of Torsin-1A (Homo sapiens) (O14656 whole entry, looked up): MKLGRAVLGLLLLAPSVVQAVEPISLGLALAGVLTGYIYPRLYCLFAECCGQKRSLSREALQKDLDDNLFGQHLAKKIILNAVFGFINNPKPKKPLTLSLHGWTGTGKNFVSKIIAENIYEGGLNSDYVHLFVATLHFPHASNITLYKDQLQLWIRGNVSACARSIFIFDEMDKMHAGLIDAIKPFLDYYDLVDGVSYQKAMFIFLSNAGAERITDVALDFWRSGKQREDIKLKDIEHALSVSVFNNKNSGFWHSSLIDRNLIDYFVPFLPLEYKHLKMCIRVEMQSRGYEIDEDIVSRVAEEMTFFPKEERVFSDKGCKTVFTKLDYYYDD
# Chain of Fibroblast growth factor 2 (Homo sapiens) (P09038 whole entry, looked up): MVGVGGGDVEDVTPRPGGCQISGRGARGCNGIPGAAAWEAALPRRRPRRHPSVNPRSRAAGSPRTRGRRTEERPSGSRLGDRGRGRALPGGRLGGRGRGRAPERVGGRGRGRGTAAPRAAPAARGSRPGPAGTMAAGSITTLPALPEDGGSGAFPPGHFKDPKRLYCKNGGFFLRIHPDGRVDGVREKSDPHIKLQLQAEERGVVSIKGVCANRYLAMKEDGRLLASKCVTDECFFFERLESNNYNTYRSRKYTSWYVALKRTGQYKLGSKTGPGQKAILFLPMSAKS
# Chain of Follistatin (Homo sapiens) (P19883 whole entry, looked up): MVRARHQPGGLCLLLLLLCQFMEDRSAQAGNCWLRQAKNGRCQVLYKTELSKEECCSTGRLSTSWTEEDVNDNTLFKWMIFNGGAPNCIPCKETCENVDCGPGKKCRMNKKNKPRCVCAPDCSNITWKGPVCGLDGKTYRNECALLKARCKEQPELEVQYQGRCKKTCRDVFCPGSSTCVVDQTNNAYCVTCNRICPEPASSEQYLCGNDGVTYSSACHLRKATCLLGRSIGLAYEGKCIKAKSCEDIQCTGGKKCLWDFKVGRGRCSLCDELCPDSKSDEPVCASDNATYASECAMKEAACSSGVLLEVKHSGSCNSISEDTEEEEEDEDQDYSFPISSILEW
# Chain of Focal adhesion kinase 1 (Homo sapiens) (Q05397 whole entry, looked up): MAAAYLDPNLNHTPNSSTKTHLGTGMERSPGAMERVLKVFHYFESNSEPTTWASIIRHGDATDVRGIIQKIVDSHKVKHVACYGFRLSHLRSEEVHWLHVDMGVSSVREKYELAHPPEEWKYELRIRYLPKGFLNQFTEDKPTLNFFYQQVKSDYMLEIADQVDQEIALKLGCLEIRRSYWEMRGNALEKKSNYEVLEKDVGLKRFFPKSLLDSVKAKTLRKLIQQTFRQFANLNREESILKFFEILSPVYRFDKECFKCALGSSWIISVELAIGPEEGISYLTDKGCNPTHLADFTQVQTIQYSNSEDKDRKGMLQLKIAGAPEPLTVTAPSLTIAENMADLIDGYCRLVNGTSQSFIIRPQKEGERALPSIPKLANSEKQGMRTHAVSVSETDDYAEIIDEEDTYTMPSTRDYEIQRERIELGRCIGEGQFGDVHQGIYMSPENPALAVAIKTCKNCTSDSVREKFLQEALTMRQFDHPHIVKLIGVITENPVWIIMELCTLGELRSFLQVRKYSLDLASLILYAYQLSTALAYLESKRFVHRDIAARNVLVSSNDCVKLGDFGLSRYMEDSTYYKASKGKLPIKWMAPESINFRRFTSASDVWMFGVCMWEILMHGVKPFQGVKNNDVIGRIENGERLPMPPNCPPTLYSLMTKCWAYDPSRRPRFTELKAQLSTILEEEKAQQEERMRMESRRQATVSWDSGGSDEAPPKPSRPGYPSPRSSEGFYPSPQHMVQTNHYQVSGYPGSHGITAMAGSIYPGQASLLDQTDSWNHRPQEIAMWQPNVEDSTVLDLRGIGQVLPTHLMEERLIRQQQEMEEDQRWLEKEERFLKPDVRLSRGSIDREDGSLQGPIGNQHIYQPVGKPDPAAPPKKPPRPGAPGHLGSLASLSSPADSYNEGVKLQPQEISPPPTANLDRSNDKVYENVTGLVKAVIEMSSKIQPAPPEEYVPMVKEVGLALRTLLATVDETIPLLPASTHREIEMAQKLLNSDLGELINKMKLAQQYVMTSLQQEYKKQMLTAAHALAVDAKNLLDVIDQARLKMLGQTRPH
# Chain of Streptavidin (Streptomyces avidinii) (P22629 whole entry, looked up): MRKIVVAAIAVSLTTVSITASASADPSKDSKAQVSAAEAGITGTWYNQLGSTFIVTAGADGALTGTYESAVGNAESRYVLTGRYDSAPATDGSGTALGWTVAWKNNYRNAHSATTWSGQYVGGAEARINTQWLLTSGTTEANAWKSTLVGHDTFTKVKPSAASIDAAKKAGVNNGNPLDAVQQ
SMILES,composite z-score [1],composite z-score [2],composite z-score [3],composite z-score [4],composite z-score [5],composite z-score [6],z-score [7],composite z-score (Lefty1),composite z-score [8],z-score [9],composite z-score [10],z-score [11],z-score [12],z-score [13],z-score [14],composite z-score [15],composite z-score [16],composite z-score (Torsin-1A (Homo sapiens) [17]),composite z-score (Torsin-1A (Homo sapiens) [18]),composite z-score [19]
[N-]=[N+]=NCc1ccccc1[C@H]1OC(c2ccc(OCCCO)cc2)=N[C@@]1(Cc1ccccc1)C(=O)NCC(O)CO (stereo not given in full),1.86,1.25,1.08,0.726,0.474,-0.0723,1.2,-0.994,0.486,0.142 (inactive),0.11,-2.11 (inactive),-0.737 (inactive),0.96 (inactive),0.452 (inactive),0.496,0.296,0.379,0.894,-0.76
Cc1ccc(S[C@]2(C(=O)NCC(F)(F)F)CC(=O)N(C3Cc4ccccc4C3)[C@@H]2c2ccc(CO)cc2I)cc1,-1.2,-0.38,-0.493,-0.161,-1.14,-1.01,0.496,-1.36,0.0728,-0.727 (inactive),-0.465,-1.42 (inactive),-0.46 (inactive),-0.231 (inactive),0.0489 (inactive),-0.457,-0.0471,0.108,-0.248,-0.703
CC(C)C[C@@H]1NC(=O)[C@@H]2C[C@H](C(=O)NCCCCN(C)C)[C@H](c3ccc(O)cc3)N2C1=O,2.74,-0.494,-0.462,-0.838,-0.21,-0.0947,-0.273,-0.477,-0.153,0.36 (inactive),-0.341,0.446 (inactive),-0.0311 (inactive),-0.532 (inactive),-0.0914 (inactive),-0.466,-0.0624,0.0266,-0.271,0.273
O=C1O[C@@H](c2ccccc2)[C@@H](c2ccccc2)N2[C@@H](c3ccc(O)cc3)[C@]3(C(=O)Nc4ccccc43)[C@@H](C(=O)N3CCCCCCC3)[C@H]12,2.96,1.23,1.22,0.827,1.43,1.64,0.48,1.6,1.46,1.04 (inactive),1.36,-2.61 (inactive),-0.279 (inactive),0.0384 (inactive),0.276 (inactive),2.93,1.98,1.91,1.8,2.02
CC(C)(C)OC(=O)CC[C@@]1(C(=O)NCC(O)CO)N=C(c2ccc(OCCCO)cc2)O[C@@H]1c1ccccc1 (stereo not given in full),0.0885,0.913,0.415,0.681,0.392,-0.691,0.477,-0.0491,0.467,-0.962 (inactive),0.0271,0.496 (inactive),-1.15 (inactive),2.06 (inactive),-0.904 (inactive),-0.0256,-0.0361,1.07,1.01,-0.887
C=CCN1C(=O)[C@]2(COC(c3ccc(OCCCO)cc3)=N2)Cc2ccccc21,3.08,1.15,0.0652,0.885,1.08,1.08,0.604,-0.14,-0.0492,-3.52 (inactive),0.258,-3.34 (inactive),-1.18 (inactive),1.8 (inactive),-1.3 (inactive),-0.554,0.167,0.689,0.277,0.169
C=CCOC(=O)[C@@H]1[C@H]2C(=O)O[C@H](c3ccccc3)[C@H](c3ccccc3)N2[C@H](c2ccc(OCCOC(=O)[C@H]3C[C@H]4C(=O)N[C@@H](Cc5ccccc5)C(=O)N4[C@H]3c3ccc(O)cc3)cc2)[C@@]12C(=O)Nc1ccc(I)cc12,1.77,1.19,0.0087,0.521,1.36,1.39,-1.55,1.32,0.815,-1.79 (inactive),0.388,-0.409 (inactive),-0.00469 (inactive),5.82 (inactive),11.7 (active),0.593,-0.0391,0.72,0.544,1.81
Cc1ccc(N2C(=O)c3ccccc3[C@@H](C(=O)NCC(C)C)[C@@H]2c2ccc(CO)cc2)nc1,0.0133,-0.871,-0.451,-0.877,-0.186,-0.246,0.738,-0.609,-0.674,-0.663 (inactive),-0.0957,-0.308 (inactive),0.504 (inactive),-0.295 (inactive),0.892 (inactive),-1.45,-0.231,-1.67,-1.47,-0.0902
CCCC[C@@H]1C[C@H]1[C@@H](NC(=O)c1ccccc1)c1ccc(-c2ccccc2)cc1,0.676,0.818,-0.0867,0.46,0.203,-0.368,-0.232,-0.26,0.348,0.0434 (inactive),-0.0558,-4.35 (inactive),0.257 (inactive),0.0075 (inactive),0.31 (inactive),0.301,-0.0736,-0.256,-0.0118,-1.11
C=CCC(OC(C)=O)[C@@H]1[C@@H](N(Cc2ccc(-c3cccc(C(F)(F)F)c3)o2)C(=O)Cc2ccc(OC)cc2)c2cc(OCCCO)ccc2N1C(=O)Cc1ccc(OC)cc1 (stereo not given in full),-0.381,-1.04,-0.127,-1.31,0.544,0.283,0.212,-0.0334,0.0267,0.781 (inactive),-0.294,-3.06 (inactive),-1.7 (inactive),0.484 (inactive),0.609 (inactive),-1.01,-0.154,-2.51,-1.2,0.514
